Measured values as given in PubChem BioAssay (EPA / NIEHS).
Where “and” joins values, the source holds several entries; their conditions need not be identical. Equal entries are not always repeated. Inconclusive results are not listed. More than one record can exist for a structure, and the calls need not agree. Calls of active or inactive are those of the source. Rule for the calls, unless noted: active = hit-call score of the fitted dose curve at least 0.9, where 1 is the maximum; inactive = score below 0.9.

Key:
[1] = biological target: Paired box protein Pax-6 (Homo sapiens) (UniProt P26367); assay: ATG_Pax6_CIS: Attagene CIS-FACTORIAL HepG2 Assay for human Paired Box 6 (PAX6) (AID 2282956); conditions: HepG2 CIS-FACTORIAL PAX6 reporter transcription, RNA readout; actives raise or lower the signal
Sequence of Paired box protein Pax-6 (Homo sapiens) (P26367 whole entry, looked up): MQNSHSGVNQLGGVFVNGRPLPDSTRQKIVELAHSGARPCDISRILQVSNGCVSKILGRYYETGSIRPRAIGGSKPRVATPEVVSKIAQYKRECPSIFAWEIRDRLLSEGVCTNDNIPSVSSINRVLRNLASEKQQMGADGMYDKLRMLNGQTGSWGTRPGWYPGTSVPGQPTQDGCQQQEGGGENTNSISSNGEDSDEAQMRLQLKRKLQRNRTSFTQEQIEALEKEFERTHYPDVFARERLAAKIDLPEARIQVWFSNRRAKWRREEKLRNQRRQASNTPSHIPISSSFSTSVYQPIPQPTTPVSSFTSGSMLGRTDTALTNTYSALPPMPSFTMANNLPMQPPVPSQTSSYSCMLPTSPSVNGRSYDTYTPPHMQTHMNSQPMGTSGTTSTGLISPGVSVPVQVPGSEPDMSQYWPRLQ
Method in brief: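 Multiplexed cis-reporter HepG2 system; 24 h treatment; reporter mRNA read by RT-PCR/CE fluorescence; bidirectional fit vs DMSO.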

[2] = ATG_PXRE_CIS: Attagene CIS-FACTORIAL HepG2 Assay for human Pregnane X Receptor Element (PXRE) (AID 2282957); conditions: HepG2 Attagene CIS-FACTORIAL PXRE reporter, mRNA; actives raise or lower the signal
Method in brief: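 HepG2 cells transiently transfected with cis-regulated multiple reporter transcription units; endogenous factor activity measured as reporter mRNA 24 h after dosing. RT-PCR, fluorescent primer extension, HpaI digestion, capillary electrophoresis; bidirectional fit versus DMSO baseline.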

[3] = ATG_PPRE_CIS: Attagene CIS-FACTORIAL HepG2 Assay for human Peroxisome Proliferator-activated Response Element (PPRE) (AID 2282958); conditions: HepG2 PPRE cis-element reporter, Attagene transcription factor profiling; actives raise or lower the signal
Method in brief: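 PPRE activity in HepG2: transient cis-reporter transfection, 24 h compound incubation, reporter mRNA by RT-PCR and CE fluorescence; gain/loss fitted against DMSO.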

[4] = ATG_RORE_CIS: Attagene CIS-FACTORIAL HepG2 Assay for human RAR-related Orphan Receptor Element (RORE) (AID 2282959); conditions: HepG2 Attagene cis-factorial RORE reporter, mRNA; actives raise or lower the signal
Method in brief: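 A 24-hour exposure of transfected HepG2 hepatoma cells precedes RNA isolation and reporter RT-PCR. Labeled products are digested with HpaI and resolved by capillary electrophoresis, with gain or loss of signal scored relative to DMSO.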

[5] = ATG_Sox_CIS: Attagene CIS-FACTORIAL HepG2 Assay for human SRY-box transcription factor (SOX) (AID 2282960); conditions: HepG2 Attagene cis-factorial SOX reporter, mRNA; actives raise or lower the signal
Method in brief: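 HepG2, cis reporter units, 24 h exposure. Reporter mRNA: RT-PCR → FAM labelling → HpaI → CE fluorescence. Bidirectional fit vs DMSO.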

[6] = biological target: Transcription factor Sp1 (Homo sapiens) (UniProt P08047); assay: ATG_Sp1_CIS: Attagene CIS-FACTORIAL HepG2 Assay for human Specificity Protein 1 (Sp1) (AID 2282961); conditions: HepG2 Sp1 cis-reporter transcription, actives raise or lower the signal
Sequence of Transcription factor Sp1 (Homo sapiens) (P08047 whole entry, looked up, the tested form may be a part): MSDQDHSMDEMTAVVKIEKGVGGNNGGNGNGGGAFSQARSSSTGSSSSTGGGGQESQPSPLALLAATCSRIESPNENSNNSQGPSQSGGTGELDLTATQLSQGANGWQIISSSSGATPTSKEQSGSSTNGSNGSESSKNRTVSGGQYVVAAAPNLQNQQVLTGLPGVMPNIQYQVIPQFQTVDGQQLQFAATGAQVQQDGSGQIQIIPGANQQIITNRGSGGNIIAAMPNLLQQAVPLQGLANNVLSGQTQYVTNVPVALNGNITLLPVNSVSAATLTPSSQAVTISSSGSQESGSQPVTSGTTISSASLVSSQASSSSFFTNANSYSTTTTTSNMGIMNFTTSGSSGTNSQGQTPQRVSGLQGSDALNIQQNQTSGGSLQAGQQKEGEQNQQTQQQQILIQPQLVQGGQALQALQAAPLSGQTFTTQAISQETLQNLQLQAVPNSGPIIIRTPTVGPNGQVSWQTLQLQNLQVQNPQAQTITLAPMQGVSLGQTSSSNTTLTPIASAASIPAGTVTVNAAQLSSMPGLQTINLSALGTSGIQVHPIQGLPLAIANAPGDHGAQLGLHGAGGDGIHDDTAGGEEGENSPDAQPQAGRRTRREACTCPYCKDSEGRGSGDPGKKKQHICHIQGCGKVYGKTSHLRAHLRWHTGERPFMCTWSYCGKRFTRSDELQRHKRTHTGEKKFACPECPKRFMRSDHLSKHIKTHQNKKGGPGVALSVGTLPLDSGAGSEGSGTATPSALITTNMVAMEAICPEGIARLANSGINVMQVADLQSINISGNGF
Method in brief: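 Liver-derived HepG2 cells, cis-element reporter library, 24 h treatment; RNA isolated, cDNA amplified with reporter-specific primers, FAM-labeled fragments sized on capillary analyzer. DMSO baseline, bidirectional curve fit.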

[7] = ATG_SREBP_CIS: Attagene CIS-FACTORIAL HepG2 Assay for human Sterol Regulatory Element Binding (SREBP) (AID 2282962); conditions: HepG2 Attagene cis-factorial SREBP reporter, mRNA; actives raise or lower the signal
Method in brief: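 mRNA induction of transfected cis-promoter reporters in HepG2 cells, 24 h post-dose. Detection: RT-PCR with 6-FAM-labelled products, HpaI digest, capillary electrophoresis. DMSO served as negative control and baseline.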

[8] = biological target: Signal transducer and activator of transcription 3 (Homo sapiens) (UniProt P40763); assay: ATG_STAT3_CIS: Attagene CIS-FACTORIAL HepG2 Assay for human Signal Transducer and Activator of Transcription 3 (STAT3) (AID 2282963); conditions: HepG2, Attagene cis-factorial STAT3 reporter transcription; actives raise or lower the signal
Sequence of Signal transducer and activator of transcription 3 (Homo sapiens) (P40763 whole entry, looked up): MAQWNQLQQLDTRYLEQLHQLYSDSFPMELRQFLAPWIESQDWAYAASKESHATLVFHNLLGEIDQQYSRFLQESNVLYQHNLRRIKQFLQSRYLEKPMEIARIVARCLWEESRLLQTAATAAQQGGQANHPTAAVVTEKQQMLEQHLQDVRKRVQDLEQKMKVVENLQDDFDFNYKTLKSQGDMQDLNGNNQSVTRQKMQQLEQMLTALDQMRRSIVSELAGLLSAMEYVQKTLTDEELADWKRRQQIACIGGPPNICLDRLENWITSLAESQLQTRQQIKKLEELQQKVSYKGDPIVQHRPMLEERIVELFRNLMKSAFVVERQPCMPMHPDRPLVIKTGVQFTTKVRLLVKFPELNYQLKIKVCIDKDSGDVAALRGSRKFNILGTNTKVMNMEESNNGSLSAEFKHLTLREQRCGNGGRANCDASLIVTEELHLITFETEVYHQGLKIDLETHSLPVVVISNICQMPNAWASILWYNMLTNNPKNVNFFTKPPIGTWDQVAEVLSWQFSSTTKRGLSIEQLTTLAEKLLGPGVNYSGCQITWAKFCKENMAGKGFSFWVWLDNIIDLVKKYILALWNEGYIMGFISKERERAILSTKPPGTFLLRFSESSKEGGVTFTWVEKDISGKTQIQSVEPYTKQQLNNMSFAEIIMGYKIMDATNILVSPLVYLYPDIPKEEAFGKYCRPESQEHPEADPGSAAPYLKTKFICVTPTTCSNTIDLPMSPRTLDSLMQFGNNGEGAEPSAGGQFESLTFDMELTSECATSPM
Method in brief: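 Endogenous STAT3-responsive cis-element activity was read in transiently transfected HepG2 cells after 24 h treatment. Reporter transcripts were quantified via RT-PCR and capillary electrophoresis, with DMSO as negative control and bidirectional curve fitting.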

[9] = ATG_TA_CIS: Attagene CIS-FACTORIAL HepG2 Assay for human TA Basal Promoter (AID 2282964); conditions: HepG2 Attagene CIS-factorial TA basal promoter reporter; actives raise or lower the signal
Method in brief: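 Transient MRTU transfection of HepG2 preceded 24 h compound exposure. Reporter mRNA levels were then read by RT-PCR with capillary electrophoresis, and this background-control endpoint was fitted bidirectionally to DMSO.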

[10] = ATG_TAL_CIS: Attagene CIS-FACTORIAL HepG2 Assay for human TAL Basal Promoter (AID 2282966); conditions: HepG2 Attagene cis-factorial TAL promoter reporter; actives raise or lower the signal;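 note: background control endpoint measuring basal TAL promoter reporter mRNA not a specific factor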
Method in brief: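 HepG2 cells were transiently transfected with promoter-driven multiplexed reporter units and dosed for 24 h. Reporter mRNA was measured by RT-PCR with capillary electrophoresis fluorescence; bidirectional fits used DMSO as baseline, serving as a background control.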

[11] = ATG_TGFb_CIS: Attagene CIS-FACTORIAL HepG2 Assay for human Transforming Growth Factor (TGF) (AID 2282967); conditions: HepG2 Attagene CIS TGFb reporter, mRNA transcription; actives raise or lower the signal
Method in brief: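 After a 24-hour incubation with compound, transfected HepG2 cells were lysed for RNA; reporter cDNA was amplified, fluorescently end-labeled and separated by CE. DMSO served as baseline for bidirectional fits.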

[12] = ATG_VDRE_CIS: Attagene CIS-FACTORIAL HepG2 Assay for human Vitamin D Receptor Element (VDRE) (AID 2282968); conditions: HepG2 VDRE cis-reporter transcription, actives raise or lower the signal
Method in brief: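 Reporter mRNA induction, quantified by capillary electrophoresis of fluorescently labelled RT-PCR products, was read 24 h after dosing HepG2 cells carrying transiently transfected cis-regulated reporter units; gain or loss relative to DMSO.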

[13] = biological target: X-box-binding protein 1 (Homo sapiens) (UniProt P17861); assay: ATG_Xbp1_CIS: Attagene CIS-FACTORIAL HepG2 Assay for human X-box Binding Protein 1 (XBP1) (AID 2282972); conditions: HepG2 XBP1 cis-element reporter, Attagene multiplex; actives raise or lower the signal
Sequence of X-box-binding protein 1 (Homo sapiens) (P17861 whole entry, looked up, the tested form may be a part): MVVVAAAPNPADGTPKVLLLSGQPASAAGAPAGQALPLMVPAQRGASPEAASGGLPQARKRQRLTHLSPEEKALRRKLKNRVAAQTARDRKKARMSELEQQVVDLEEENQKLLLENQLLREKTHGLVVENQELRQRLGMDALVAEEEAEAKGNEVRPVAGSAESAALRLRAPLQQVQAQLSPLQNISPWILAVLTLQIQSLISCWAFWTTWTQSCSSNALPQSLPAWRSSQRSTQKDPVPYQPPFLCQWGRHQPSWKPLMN
Method in brief: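 Fluorescence-labelled cDNA fragments from reporter transcripts, separated by capillary electrophoresis, give the signal. Source: HepG2 cells transfected with promoter-driven reporter units, harvested 24 h post-dose. DMSO served as reference for bidirectional curve fitting.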

[14] = ATG_GAL4_TRANS: Attagene TRANS-FACTORIAL HepG2 Assay for GAL4 (Internal Marker) (AID 2282976; active = hit-call score of the fitted dose curve at least 0.9, where 1 is the maximum); conditions: HepG2 Attagene TRANS GAL4 internal marker reporter
Method in brief: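 HepG2 cells transiently transfected with multiplexed GAL4-UAS reporter constructs were dosed for 24 h. Reporter mRNA was measured by RT-PCR, 6-FAM primer extension, HpaI digestion and capillary electrophoresis, and gain of signal was fitted relative to DMSO.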

[15] = ATG_TCF_b_cat_CIS: Attagene CIS-FACTORIAL HepG2 Assay for human T-Cell-Factor with beta-catenin (TCF/b-cat) (AID 2282965); conditions: HepG2 TCF/beta-catenin cis-reporter transcription, actives raise or lower the signal
Method in brief: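 Endogenous transcription factor activity is captured through cis-promoter reporter constructs transiently introduced into human HepG2 liver cells. Induced reporter mRNA is measured after 24 h and fitted bidirectionally relative to DMSO.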

[16] = biological target: Estrogen receptor (Homo sapiens) (UniProt P03372); assay: ATG_ERa_TRANS: Attagene TRANS-FACTORIAL HepG2 Assay for human Estrogen Receptor alpha (ERa) (AID 2282970; active = hit-call score of the fitted dose curve at least 0.9, where 1 is the maximum); conditions: HepG2 Attagene TRANS ERa GAL4 reporter, mRNA
Sequence of Estrogen receptor (Homo sapiens) (P03372 whole entry, looked up, the tested form may be a part): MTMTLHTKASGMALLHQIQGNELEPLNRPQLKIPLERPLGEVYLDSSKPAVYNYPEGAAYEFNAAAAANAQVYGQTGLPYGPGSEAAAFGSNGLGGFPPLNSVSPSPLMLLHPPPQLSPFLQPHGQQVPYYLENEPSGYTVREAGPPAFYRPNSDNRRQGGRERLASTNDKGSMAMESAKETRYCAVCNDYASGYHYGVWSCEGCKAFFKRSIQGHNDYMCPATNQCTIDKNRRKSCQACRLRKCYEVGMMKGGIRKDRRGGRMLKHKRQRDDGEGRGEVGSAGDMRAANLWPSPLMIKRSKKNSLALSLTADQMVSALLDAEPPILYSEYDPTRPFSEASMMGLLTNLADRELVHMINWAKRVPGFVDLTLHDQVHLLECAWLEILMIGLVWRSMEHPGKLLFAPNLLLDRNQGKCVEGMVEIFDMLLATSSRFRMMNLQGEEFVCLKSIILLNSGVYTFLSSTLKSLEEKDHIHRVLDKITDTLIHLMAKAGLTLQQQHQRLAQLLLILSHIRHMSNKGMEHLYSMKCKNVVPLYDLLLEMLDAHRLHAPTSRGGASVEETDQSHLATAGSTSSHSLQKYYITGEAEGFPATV
Method in brief: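 HepG2 cells transiently transfected with multiplexed GAL4-UAS reporter units; ERa activity read via exogenous chimeric NR-Gal4 protein. After 24 hour compound exposure, reporter mRNA measured by RT-PCR with 6-FAM labelling and capillary electrophoresis; gain-of-signal fitted relative to DMSO.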

[17] = biological target: Estrogen-related receptor gamma (Homo sapiens) (UniProt P62508); assay: ATG_ERRg_TRANS: Attagene TRANS-FACTORIAL HepG2 Assay for human Estrogen-Related Receptor gamma (ERRg) (AID 2282977; active = hit-call score of the fitted dose curve at least 0.9, where 1 is the maximum;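 note: hits increase reporter signal over DMSO so potencies reflect activators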); conditions: HepG2 Attagene TRANS reporter, ERRg transactivation
Sequence of Estrogen-related receptor gamma (Homo sapiens) (P62508 whole entry, looked up, the tested form may be a part): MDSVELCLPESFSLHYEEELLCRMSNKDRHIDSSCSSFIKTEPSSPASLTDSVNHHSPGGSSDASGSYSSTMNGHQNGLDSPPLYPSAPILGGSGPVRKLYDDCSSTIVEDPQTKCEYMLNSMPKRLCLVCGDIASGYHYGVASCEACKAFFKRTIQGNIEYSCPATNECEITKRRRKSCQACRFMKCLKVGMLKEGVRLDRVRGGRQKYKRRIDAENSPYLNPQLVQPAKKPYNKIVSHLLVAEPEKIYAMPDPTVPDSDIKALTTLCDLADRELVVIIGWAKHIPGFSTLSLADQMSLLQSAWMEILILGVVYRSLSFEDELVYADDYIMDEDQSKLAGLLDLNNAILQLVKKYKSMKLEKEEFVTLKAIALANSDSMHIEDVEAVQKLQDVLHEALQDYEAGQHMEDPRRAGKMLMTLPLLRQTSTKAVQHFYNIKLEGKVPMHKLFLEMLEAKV
Method in brief: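 HepG2 cells transiently transfected with multiplexed GAL4-UAS reporter units driven by chimeric NR-Gal4 proteins; 24 h exposure. Reporter mRNA quantified by RT-PCR, fluorescent labelling, HpaI digestion and capillary electrophoresis; gain of signal vs DMSO.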

[18] = biological target: Nuclear receptor subfamily 1 group I member 3 (Homo sapiens) (UniProt Q14994); assay: ATG_CAR_TRANS: Attagene TRANS-FACTORIAL HepG2 Assay for human Constitutive Androstane Receptor (CAR) (AID 2282969; active = hit-call score of the fitted dose curve at least 0.9, where 1 is the maximum;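 note: activators raise reporter mRNA above DMSO so AC50 marks induction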); conditions: HepG2 Attagene TRANS-FACTORIAL CAR reporter
Sequence of Nuclear receptor subfamily 1 group I member 3 (Homo sapiens) (Q14994 whole entry, looked up, the tested form may be a part): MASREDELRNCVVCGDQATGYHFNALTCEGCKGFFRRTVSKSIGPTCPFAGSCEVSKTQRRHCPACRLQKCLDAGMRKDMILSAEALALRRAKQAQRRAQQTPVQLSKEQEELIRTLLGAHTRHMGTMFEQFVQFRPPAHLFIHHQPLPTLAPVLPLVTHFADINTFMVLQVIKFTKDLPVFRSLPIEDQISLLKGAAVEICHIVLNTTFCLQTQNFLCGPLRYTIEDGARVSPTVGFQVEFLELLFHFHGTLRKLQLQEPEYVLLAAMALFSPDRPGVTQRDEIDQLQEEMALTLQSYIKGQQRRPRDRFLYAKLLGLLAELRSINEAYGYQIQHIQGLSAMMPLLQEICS
Method in brief: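 Readout is reporter mRNA induction, quantified by fluorescent primer extension and capillary electrophoresis after RT-PCR. Cells were HepG2 transiently carrying chimeric NR-Gal4 constructs with GAL4-UAS reporters, treated for 24 h; activity scored upward from DMSO.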

[19] = biological target: Steroid hormone receptor ERR1 (Homo sapiens) (UniProt P11474); assay: ATG_ERRa_TRANS: Attagene TRANS-FACTORIAL HepG2 Assay for human Estrogen-Related Receptor alpha (ERRa) (AID 2282971; active = hit-call score of the fitted dose curve at least 0.9, where 1 is the maximum); conditions: HepG2 Attagene TRANS reporter, ERRa transactivation
Sequence of Steroid hormone receptor ERR1 (Homo sapiens) (P11474 whole entry, looked up, the tested form may be a part): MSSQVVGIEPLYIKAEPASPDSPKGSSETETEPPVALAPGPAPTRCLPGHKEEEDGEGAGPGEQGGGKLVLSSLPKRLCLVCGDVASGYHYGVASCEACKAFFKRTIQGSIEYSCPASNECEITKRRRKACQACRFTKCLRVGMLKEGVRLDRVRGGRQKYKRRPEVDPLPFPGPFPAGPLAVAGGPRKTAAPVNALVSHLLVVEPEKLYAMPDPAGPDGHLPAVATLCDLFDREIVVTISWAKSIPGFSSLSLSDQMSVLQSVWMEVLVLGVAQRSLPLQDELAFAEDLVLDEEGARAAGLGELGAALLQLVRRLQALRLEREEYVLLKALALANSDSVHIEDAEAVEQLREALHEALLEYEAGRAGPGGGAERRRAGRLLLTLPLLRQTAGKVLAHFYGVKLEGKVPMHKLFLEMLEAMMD
Method in brief: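 HepG2 cells transiently transfected with multiplexed GAL4-UAS reporter units reading chimeric ERRa-Gal4 activity; 24 h compound exposure. Reporter mRNA measured by RT-PCR, 6-FAM labelling, HpaI digest and capillary electrophoresis; gain of signal fitted versus DMSO baseline.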

Measured: AC50

CCCCOC(=O)c1ccc(O)cc1
inactive: [1] | [2] | [3] | [4] | [5] | [6] | [7] | [8] | [9] | [10] | [11] | [12] | [13] | [14]
active: [1] 81.5 µM | [2] 27 µM and 24.1 µM | [3] 63.3 µM and 65.9 µM and 24.9 µM | [4] 65 µM | [5] 100 µM | [7] 19.8 µM | [9] 79 µM | [12] 72.4 µM and 51.8 µM | [13] 107 µM

COCC(C)OCC(C)OCC(C)O (stereo not drawn)
not listed: [14] | [18] | [19]
inactive: all other assays above

CCN(Cc1cccc(S(=O)(=O)O)c1)c1ccc(C(=C2C=CC(=[N+](CC)Cc3cccc(S(=O)(=O)O)c3)C=C2)c2ccccc2S(=O)(=O)[O-])cc1
not listed: [14]
inactive: all other assays above

COc1cccc([C@H](O)C2CCN(CCc3ccc(F)cc3)CC2)c1OC
active: [2] 25.8 µM | [15] 100 µM
not listed: [17] | [18] | [19]
inactive: all other assays above

Clc1cc(Cl)c2c(c1)N=C1CCCCCN1C2
active: [2] 13.2 µM | [15] 83.4 µM
not listed: [14] | [19]
inactive: all other assays above

Cc1c2ccccc2c(C)c2c1ccc1ccccc12
active: [2] 2.42 µM | [4] 54.8 µM | [5] 52.4 µM | [6] 6.93 µM | [15] 53.4 µM | [11] 54.4 µM | [18] 44.7 µM | [16] 11.4 µM
not listed: [19]
inactive: all other assays above
